# Assay results from PubChem BioAssay (NCATS).
# “And” between values parts separate entries of the source, which are not always exact repeats. Equal entries are not always repeated. Inconclusive results are not listed. Entries that show only a call come without a potency. The source made the active and inactive calls. Unless noted, calls follow the shape of the dose curve; as a rule, active = well fitted curve in the direction sought with a large enough effect; inconclusive = small, poorly fitted or top-dose-only effect, or another doubt; inactive = no such curve, though single readings can be large; an effect the other way counts as inactive or inconclusive.
# Key:
# [1] = Cell Viability - H-4-II-E (AID 543);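 also: cells exposed to compound for 40 hours; nearly all actives have a fitted effect of over 35% in size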
# Outline: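 Cells seeded at 1500 per well and rested 5 hr; compounds added; 40 hr incubation at 37 °C; CellTiter-Glo added, 20 min at room temperature; luminescence read. Hill-equation fits gave AC50.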
# [2] = Cell Viability - SH-SY5Y (AID 544); conditions: SH-SY5Y neuroblastoma cell viability; viability change, negative = cytotoxic: at 92.2 µM (top of the series);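 also: cells exposed to compound for 40 hours; nearly all actives have a fitted effect of over 55% in size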
# Outline: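 Cells were plated at 1500 per well and allowed 5 hr at 37 °C. Compounds were added across a concentration range and incubated 40 hr at 37 °C. CellTiter-Glo was added for 20 min at room temperature before luminescence reading.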
# [3] = Cell Viability - Renal Proximal Tubule (AID 545);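 also: cells exposed to compound for 40 hours; nearly all actives have a fitted effect of over 40% in size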
# Outline: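 Rat kidney proximal tubule cells, freshly isolated; 1000 cells/well, 5 hr settle, compound 40 hr 37 °C. CellTiter-Glo 20 min RT, luminescence read. AC50 by standard Hill fit.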
# [4] = Cellular Toxicity (caspase-3) Hek293 (AID 664); conditions: HEK293 caspase-3 activation, DMSO = 0%, 100 µM tamoxifen = 100%; at 92.2 µM (top of the series);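 also: cells exposed to compound for 16 h at 37 °C before readout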
# Outline: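 qHTS, HEK293 (human embryonic kidney), 16 h cpd exposure in complete medium. Caspase-3/7 activation = luminescence increase; normalized to DMSO/100 uM tamoxifen; Hill-fit AC50.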
# [5] = Cell Viability - LYMP2-003 (AID 965);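 also: cells exposed to compounds for 24 h before reading; nearly all actives have a fitted effect of over 50% in size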
# Outline: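 CellTiter-Glo luminescence (cellular ATP) after 24 h compound exposure at 37 C in complete medium; 2500 cells/well, 5 h settling beforehand. Concentration-response fitted to standard Hill equation for AC50. Tetraoctylammonium bromide served as positive control.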
# [6] = Cell Viability - LYMP2-009 (AID 968); also: nearly all actives have a fitted effect of over 55% in size
# [7] = Cell Viability - LYMP2-013 (AID 970); also: nearly all actives have a fitted effect of over 55% in size
# Outline: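 Cytotoxicity is scored as a concentration-dependent drop in intracellular ATP in human lymphoblastoid cells after 24 hr compound exposure at 37 C. ATP is quantified by luciferase luminescence, and AC50 values come from Hill-equation modeling.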
# [8] = Cell Viability - LYMP2-019 (AID 973); also: nearly all actives have a fitted effect of over 55% in size
# Outline: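 Cytotoxicity is scored as a concentration-dependent drop in cellular ATP after cells (2500/well) receive compound for 24 hr at 37 C. Tetraoctylammonium bromide serves as positive control.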
# [9] = Cell Viability - LYMP2-025 (AID 976)
# Outline: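 Acute cytotoxicity is scored as a concentration-dependent fall in intracellular ATP, measured by luciferase luminescence, in human lymphoblastoid LYMP2-025 cells exposed to compound for 24 hours at 37 C. AC50 values come from standard Hill fits.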
# [10] = Cell Viability - LYMP2-002 (AID 977)
# Outline: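 Human lymphoblastoid cells (2500/well) in complete medium were preincubated 5 hr at 37 C, then exposed to compounds for 24 hr at 37 C. Intracellular ATP was read by CellTiter-Glo luminescence; AC50 came from Hill-equation concentration-response fits.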
# [11] = Cell Viability - LYMP2-006 (AID 978); also: nearly all actives have a fitted effect of over 60% in size
# Outline: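 qHTS, 1536-well; 2500 cells/well, 5 hr 37 C; cpd 24 hr 37 C; CellTiter-Glo 30 min RT; luminescence. Tetraoctylammonium bromide pos. ctrl. AC50 via Hill eqn.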
# [12] = Cell Viability - LYMP2-008 (AID 980); also: nearly all actives have a fitted effect of over 60% in size
# Outline: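 Cells seeded at 2500/well and rested 5 hr at 37 C; compounds added over a concentration range and incubated 24 hr at 37 C; CellTiter-Glo added, 30 min at room temperature; luminescence read and AC50 fitted with Hill model.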
# [13] = Cell Viability - LYMP2-012 (AID 982)
# [14] = Cell Viability - LYMP2-020 (AID 986); also: nearly all actives have a fitted effect of over 55% in size
# Outline: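 Seed 2500 cells per well and incubate 5 hr at 37 C. Add compounds at a concentration series and incubate 24 hr at 37 C. Add CellTiter-Glo, wait 30 min at RT, read luminescence, and fit a Hill curve for AC50.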
# [15] = Cell Viability - LYMP2-022 (AID 987); also: nearly all actives have a fitted effect of over 55% in size
# Outline: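 Cells were seeded at 2500 per well, rested 5 hr at 37 C, and treated with titrated compounds for 24 hr at 37 C. Cellular ATP was then quantified by luciferase luminescence, and AC50 values were derived from Hill-modelled concentration-response curves.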
# [16] = Cell Viability - LYMP2-026 (AID 989); also: nearly all actives have a fitted effect of over 50% in size
# Outline: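 Cells are seeded at 2500 per well and held 5 hr at 37 C. Compounds are added in concentration series for 24 hr, then CellTiter-Glo reagent is applied and luminescence read.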
# [17] = Cell Viability - LYMP1-002 - Assay at 40 hr (AID 994); also: nearly all actives have a fitted effect of over 60% in size
# Outline: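 Cells are plated at 2500 per well and rested 5 hr at 37 C. Compounds are added and incubated 40 hr at 37 C. CellTiter-Glo reagent is added for 30 min at room temperature before luminescence is read.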
# [18] = qHTS assay for small molecule agonists of retinoid X receptor alpha signaling (AID 588544; calls by dose curve); conditions: HEK293T RXRa-UAS-bla, beta-lactamase reporter, 18 h; 530 nm emission
# [19] = biological target: Retinoic acid receptor RXR-alpha (Homo sapiens) (UniProt P19793); test: as above
# [20] = biological target: Tumor necrosis factor (Homo sapiens) (UniProt P01375); test: qHTS assay to identify small molecules that stimulate Tumor Necrosis Factor-alpha (TNF-alpha) secretion (AID 651757; active = well fitted curve in the direction sought with a large enough effect in the signal ratio; the % refers to the signal ratio)
# Outline: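 Human monocytic THP-1 cells are plated, treated with compound and held at 37 C for 17 hrs. Labeled anti-TNF-alpha antibody mixture is then added; after 3 hr at room temperature, TR-FRET signal reports secreted TNF-alpha.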
# Retinoic acid receptor RXR-alpha (Homo sapiens), sequence (P19793 whole entry, looked up): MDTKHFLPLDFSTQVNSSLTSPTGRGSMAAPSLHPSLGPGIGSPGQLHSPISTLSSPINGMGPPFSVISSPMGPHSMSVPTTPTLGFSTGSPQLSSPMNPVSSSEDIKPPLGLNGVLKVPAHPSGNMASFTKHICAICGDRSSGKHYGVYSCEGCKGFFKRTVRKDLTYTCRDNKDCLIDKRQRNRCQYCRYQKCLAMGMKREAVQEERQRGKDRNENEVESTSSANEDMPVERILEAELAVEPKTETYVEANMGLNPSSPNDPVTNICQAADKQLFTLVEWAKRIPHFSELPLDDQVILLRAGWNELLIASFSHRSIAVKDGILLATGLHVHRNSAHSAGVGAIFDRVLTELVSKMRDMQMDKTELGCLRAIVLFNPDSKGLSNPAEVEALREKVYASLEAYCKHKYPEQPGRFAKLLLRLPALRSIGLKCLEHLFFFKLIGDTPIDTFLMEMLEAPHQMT
# Tumor necrosis factor (Homo sapiens), sequence (P01375 whole entry, looked up): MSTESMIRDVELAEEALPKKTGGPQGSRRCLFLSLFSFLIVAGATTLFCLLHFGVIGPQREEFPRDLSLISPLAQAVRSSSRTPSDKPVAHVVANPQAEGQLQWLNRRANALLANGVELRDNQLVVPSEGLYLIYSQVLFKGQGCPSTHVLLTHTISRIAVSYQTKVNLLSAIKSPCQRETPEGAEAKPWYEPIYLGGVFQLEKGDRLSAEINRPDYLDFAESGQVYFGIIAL
Structure (SMILES),Potency [1],Potency [2],outcome [3],caspase-3 activation [4],Potency [5],Potency [6],Potency [7],Potency [8],Potency [9],Potency [10],Potency [11],Potency [12],Potency [13],Potency [14],Potency [15],Potency [16],Potency [17],max response [18],outcome [19],outcome [20]
O=C(Cc1ccccc1)OCc1ccccc1,inactive,inactive,inactive,2.6% (inactive),inactive,inactive,inactive,inactive,inactive,inactive,inactive,inactive,inactive,inactive,inactive,inactive,inactive,10.7%,inactive,inactive
CN(C)C(=O)Nc1ccc(Cl)cc1,inactive,inactive,inactive,2.1% (inactive),inactive,inactive,inactive,inactive,,inactive,inactive,inactive,inactive,inactive,inactive,inactive,inactive,-9.88% and -12.4%,inactive,inactive
CC[N+](=O)[O-],inactive,inactive,inactive,3.71% (inactive),inactive,inactive,inactive,inactive,inactive,inactive,inactive,inactive,inactive,inactive,inactive,inactive,inactive,-9.1%,inactive,inactive
Cc1cccc(N)c1C,inactive,inactive,inactive,1.27% (inactive),inactive,inactive,inactive,inactive,inactive,inactive,inactive,inactive,,inactive,inactive,inactive,,-3.13%,inactive,inactive
c1ccc(P(c2ccccc2)c2ccccc2)cc1,inactive,inactive,inactive,-0.936% (inactive),inactive,inactive,inactive,,inactive,inactive,inactive,inactive,inactive,inactive,inactive,inactive,inactive,22.6%,inactive,inactive
O=c1ccc(=O)[nH][nH]1,inactive,inactive,inactive,-1% (inactive),inactive,inactive,inactive,inactive,inactive,inactive,inactive,inactive,inactive,inactive,inactive,inactive,inactive,-8.67% and -14.6%,inactive,inactive
O=S(=O)(O)F,inactive,inactive,inactive,4.29% (inactive),inactive,inactive,inactive,inactive,inactive,inactive,inactive,inactive,inactive,inactive,inactive,inactive,inactive,-13.3%,inactive,inactive
Nc1c(Cl)cc([N+](=O)[O-])cc1Cl,,inactive,inactive,6.24% (inactive),inactive,inactive,inactive,inactive,inactive,inactive,inactive,inactive,inactive,inactive,inactive,inactive,inactive,-1.27% and -9.53%,inactive,inactive
